What follows are compounds tested on Plasmodium falciparum (assay: GSK_TCMDC: Inhibition of Plasmodium falciparum 3D7 in whole red blood cells, using parasite LDH activity as an index of growth. Test compounds present at 2uM).
Type: functional

Row | Structure (SMILES) | Inhibition [%]
1 | CN(C)C(=O)CCCn1c(CNCCCNc2cc(=O)c3ccccc3[nH]2)cc2c(Cl)cc(Cl)cc21.Cl | 89
2 | O=C(Nc1ccc(-n2ccc(C(F)(F)F)n2)cc1)c1cccs1 | 89
3 | O=C(N[C@H]1CCCC[C@H]1C(=O)O)c1ccccc1 | 95
4 | O=C(O)/C=C\C(=O)O.O=c1c2sc(-c3ccc(Cl)cc3)cc2ncn1Cc1ccc(OCCN2CCCC2)c2ccccc12 | 100
5 | O=C(Nc1ccc(Cl)c(Cl)c1)N1CCC(CNCc2cccc([N+](=O)[O-])c2)CC1.O=C(O)C(F)(F)F | 98
6 | O=C(NCCCCN1CCC(c2c[nH]c3ccc(-c4ccccc4)cc23)CC1)c1ccc(-c2ccccc2)cc1.O=C(O)C(=O)O | 97
7 | CCn1c(CN2CCC(C)CC2)nc2cc(NC(=O)c3cccs3)ccc21 | 91
8 | C=CCOC(=O)O[C@@H]1[C@@H](OC(=O)OCC=C)[C@@H](OC)O[C@H](COC(c2ccccc2)(c2ccccc2)c2ccccc2)[C@H]1OC(=O)OCC=C | 95
9 | CCOC(=O)c1ccc(NC(=O)N(Cc2ccc(-c3ccc(CN4CCNCC4)cc3)cc2)C2CCN(Cc3ccccc3)CC2)cc1.O=C(O)C(F)(F)F | 100
10 | O=C(/C=C/c1ccc(Cl)c(Cl)c1)NCCCCCCN1CCN(C(=O)Nc2ccc(C(F)(F)F)cc2)CC1 | 100
11 | CN1CCN(c2nc(NCCNc3ccc([N+](=O)[O-])cc3)c3ccccc3n2)CC1 | 90
12 | CC(=O)Nc1ncc(C(=O)Nc2cccc(-c3ccc(-c4nc5cc(F)ccc5[nH]4)cc3)c2)s1 | 94
13 | CC(C)S(=O)(=O)N1CCN(Cc2ccc3c(c2)nc(NC(=O)c2ccsc2)n3C[C@H](O)c2ccccc2)CC1 | 91
14 | O=C(NCCCCN1CCCC2c3ccc(O)cc3CCC21)c1ccc(-c2ccccc2)cc1 (centres undefined) | 96
15 | O=C(NCC1CCC(C(=O)NCCc2ccc(Cl)c(Cl)c2)CC1)c1ccc(O)c(-c2ccc(Cl)c(Cl)c2)c1 (centres undefined) | 94
16 | CS(=O)(=O)c1cccc(-c2cnc(N)c3cc(-c4ccc(F)cc4)ccc23)c1 | 91
17 | COc1ccc(NC(=O)c2ccc3cc4ccccc4cc3c2)cc1N1CCN(C)CC1 | 86
18 | CC(C)c1ccc(OCC(O)CN(C)C(C)C(O)c2ccccc2)c(Br)c1.Cl (centres undefined) | 95
19 | Nc1c(Cl)cc(C(O)CNCCCCCCOCCC=C2CCOCC2)cc1Cl (centres undefined) | 100
20 | O=c1ccc(CNc2nc(NCCc3ccccc3)nc3cc(Cl)ccc23)c[nH]1 | 95

Row | Structure (SMILES) | Inhibition [%]
21 | Cl.N=C(N)NCCCN(Cc1ccccc1)c1ccccc1 | 100
22 | CC(C)COc1cc(C(=O)Nc2cnc3ccccc3c2)ccc1[N+](=O)[O-] | 97
23 | O=C(Nc1ccc(Oc2ccc(OC(F)(F)F)cc2)cc1)c1ccco1 | 90
24 | Cc1cc(N(C)C)nc(Nc2ccc(NC(=O)C3CCCCC3)cc2)n1 | 100
25 | COc1ccc2cc(C(=O)NC3CCC(CCN4CCc5cc(C#N)ccc5C4)CC3)[nH]c2c1.Cl (centres undefined) | 88
26 | Cc1cc2ncn(-c3nccc(NCc4cccnc4)n3)c2cc1C.O=C(O)C(F)(F)F | 99
27 | O=c1cc(NCCCCNCc2cccc(Cl)c2)[nH]c2ccccc12 | 98
28 | CC(C)CN1C(=O)c2ccc(C(=O)Nc3nccs3)cc2C1=O | 89
29 | COc1ccc2[nH]ccc(=NN=Cc3cccc(C)n3)c2c1 | 100
30 | Cc1cccc2nc(-c3ccc(-c4cccc(NC(=O)c5cncn5C)c4)cc3)[nH]c12 | 100
31 | COc1ccccc1C1CCN(C2CCC(NC(=O)/C=C/c3cc(C(F)(F)F)cc(C(F)(F)F)c3)CC2)CC1 (centres undefined) | 92
32 | CCCSc1nc2c(c(=O)n1CCc1ccccc1)C1(CCCC1)Cc1ccccc1-2 | 99
33 | CCOc1ccc2[nH]c(-c3ccccc3)cc(=NN=Cc3ccncc3)c2c1 | 100
34 | Cc1noc(-c2ccc(O)cc2O)c1-c1ccc2c(c1)OCCCO2 | 100
35 | COc1ccc(N2CCN(C(CNC(=O)C3CCCCC3)c3ccc4c(c3)OCO4)CC2)cc1 (centres undefined) | 92
36 | CC[C@H](C)CNC(=O)c1cncc(-c2cccc(CNCCCc3ccccc3)c2)c1.O=C(O)C(F)(F)F | 95
37 | N#Cc1ccc(-c2nc3c(N4CCCC4)cccc3n2CCNCc2ccccc2)cc1.O=C(O)C(F)(F)F | 100
38 | Cc1[nH]c(C)c(-c2ccc(Oc3ccc(OC(F)(F)F)cc3)cc2)c(=O)c1Br | 96
39 | O=C(Nc1cccnc1)c1cc(-c2cccnc2)nc2ccc(Br)cc12 | 99
